Assay outcomes from PubChem BioAssay.
HTR2A ag: mouse HTR2A agonism via beta-arrestin recruitment; P35363; CHO-K1 mHTR2A beta-arrestin complementation, luminescence; percent of 30 µM serotonin response; activation, % at 7.6 µM; 360,000 compounds, 0.66% hits;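 active means activation above a run cutoff, the mean activation of all tested compounds plus 3 SD, cut at about 14% in these data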;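 further: 0% = plate median of compound wells and 100% = 30 µM serotonin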
sPLA2-III inh: Inhibits HGIII-sPLA2 liposome hydrolysis, primary screen; AID 743126; QFRET BODIPY PC-A2 liposome hydrolysis, fluorescence; inhibition, % at 12.2 µM; 370,000 compounds, 0.56% hits;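 active means inhibition above mean plus 3 SD of compounds lying within the high and low control bounds, cut at about 19% in these data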;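 further: 0% = median of test compound wells and 100% = no enzyme DMSO wells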
OPRM1-OPRD1 inv: inverse agonist of human OPRM1-OPRD1 heterodimerization; P35372+P41143; cell-based MOR-DOR heterodimer luminescence, inverse agonism; inhibition, % at 9.3 µM; 340,000 compounds, 0.21% hits; in the data active means inhibition above about 22%, passing the limit was not always enough;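 further: 0% = cells with DMSO and 100% = wells without cells with DMSO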
Target sequence (P35372 whole entry, looked up): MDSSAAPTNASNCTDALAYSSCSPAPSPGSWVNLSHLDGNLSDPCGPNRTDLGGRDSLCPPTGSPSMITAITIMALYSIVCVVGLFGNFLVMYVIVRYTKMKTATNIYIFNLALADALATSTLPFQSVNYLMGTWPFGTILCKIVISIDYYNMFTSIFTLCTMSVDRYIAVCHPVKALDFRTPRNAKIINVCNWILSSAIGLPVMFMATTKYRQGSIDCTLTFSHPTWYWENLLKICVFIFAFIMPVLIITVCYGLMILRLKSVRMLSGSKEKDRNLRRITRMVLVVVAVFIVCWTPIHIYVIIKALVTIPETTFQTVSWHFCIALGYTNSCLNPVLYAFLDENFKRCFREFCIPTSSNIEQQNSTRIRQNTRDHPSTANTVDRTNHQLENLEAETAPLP
Target sequence (P41143 whole entry, looked up): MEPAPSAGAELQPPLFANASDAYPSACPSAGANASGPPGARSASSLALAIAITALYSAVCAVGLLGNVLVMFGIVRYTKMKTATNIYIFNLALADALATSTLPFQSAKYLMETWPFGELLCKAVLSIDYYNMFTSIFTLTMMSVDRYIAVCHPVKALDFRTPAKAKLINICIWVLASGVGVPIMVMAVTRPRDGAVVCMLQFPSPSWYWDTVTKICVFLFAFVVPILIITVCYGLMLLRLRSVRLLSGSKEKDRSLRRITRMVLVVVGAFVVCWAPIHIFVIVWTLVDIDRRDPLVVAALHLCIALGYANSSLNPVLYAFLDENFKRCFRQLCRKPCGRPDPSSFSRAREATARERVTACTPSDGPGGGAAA
HTR5A ag: counter-screen for OPRM1-OPRD1 agonists: human HTR5A agonism; HTR5A agonist assay, luminescence, cell-based; activation, % at 9.3 µM; 340,000 compounds, 0.61% hits; AID 504692; in the data active means activation mostly above about 9.5%, no sharp cut-off; inactive means mostly below about 7.6%;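 further: 0% = cells with vehicle only and 100% = reference agonist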
OPRM1-OPRD1 ag: agonists of human mu-delta opioid receptor heterodimerization | cells, OPRM1-OPRD1 heterodimerization, luminescence | activation, % at 9.3 µM | 340,000 compounds, 0.3% hits | AID 504326; in the data active means activation above about 18%;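 further: 0% = vehicle-treated cells and 100% = reference agonist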
HTR5A inv ag: counter-screen for OPRM1-OPRD1 inverse agonists: human HTR5A inverse agonism; inhibition, % at 9.3 µM; 340,000 compounds, 0.083% hits; AID 504634; HTR5A cell line, luminescence; in the data active means inhibition mostly above about 23%, no sharp cut-off; inactive means mostly below about 18%;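 further: 0% = cells with DMSO and 100% = no-cell wells with DMSO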
* hit, by the source's call; . = no result given. Hits are enriched below; roughly 2.2% of the tested compounds scored in any of these assays.

SMILES	HTR2A ag	sPLA2-III inh	OPRM1-OPRD1 inv	HTR5A ag	OPRM1-OPRD1 ag	HTR5A inv ag
CC(=O)n1cc(N(C(=O)CCl)c2ccc([N+](=O)[O-])cc2)c2ccccc21	-3	-8	-101	27*	20*	-4
COc1ccc(Nc2nc(N)nc(CCl)n2)cc1	-4	9	-108	48*	21*	-176
O=C1C=CC(=O)N1Cc1ccccc1	18*	2	-19	6	4	-8
O=S1(=O)c2ccc(N3CCSCC3)cc2Oc2ccccc2CN1Cc1cn(Cc2ccc(F)cc2)nn1	.	4	.	.	.	.
C/C(C=NNC(=O)CSc1nnc(-c2ccccc2)n1-c1ccc(C)cc1)=C\c1ccco1	.	-10	.	.	.	.
O=[N+]([O-])c1ccccc1SNc1ccccc1	-3	5	.	.	.	.
CCC[C@H]1[C@@H](NC(=O)c2ccc(Cl)cc2)CC[C@@]23CCCN2C(=O)CCC[C@@H]13	.	1	.	.	.	.
Cc1c(Cl)cccc1NC(=O)c1cccc(NC(=O)CCC(=O)O)c1	-3	11	11	12*	-3	16
COc1ccccc1CNC1CCC12CCC(c1ccccc1)CC2 (stereo unspecified)	.	8	.	.	.	.
COC(=O)[C@H](CC(C)C)N(CCc1cn(Cc2ccc(C)cc2)nn1)S(=O)(=O)c1ccc(F)cc1Br	.	-9	.	.	.	.
O=C(NCc1nnc(SCC(=O)N2CCCCCC2)o1)c1ccco1	0	1	6	11*	-1	-22
COC(=O)C1=C(C)N(Cc2ccc(C(F)(F)F)cc2)C(=NCc2ccccc2C(F)(F)F)NC1c1cccc(Cl)c1 (stereo unspecified)	.	9	.	.	.	.
CCOc1ccc(-c2nonc2NC(=O)c2ccco2)cc1OCC	-5	-8	-6	13*	1	-5
CN1CCN(C2=C(Cl)C(=O)N(c3ccc(Cl)cc3)C2=O)CC1	16*	.	-4	-4	1	11
CCOc1ccc(OCc2ccc(C(=O)N3CCc4ccccc4C3)o2)cc1	15*	-8	-12	1	2	16
COc1ccccc1NC(=O)CS(=O)(=O)c1cccc2nsnc12	2	2	9	12*	-2	34
CCCCCCCCN1CCS(=O)(=O)N(Cc2ccccc2)C(C(=O)OC)C1 (stereo unspecified)	.	-5	.	.	.	.
CCOC(=O)N1CCC(Nc2ncnc3c2cnn3-c2ccc(C)cc2C)CC1	15*	-10	-22	-1	4	2
Cc1cc(C)c(CN2CCN(C(=O)Cn3cnc(C(=O)Nc4ccc(C)c(C)c4)n3)CC2)c(C)c1	7	-11	-5	8.5*	1	-31
CC(C)Cn1c(N)c(C(=O)NCC2CCCO2)c2nc3ccccc3nc21 (stereo unspecified)	4	-10	44*	-4	-11	11
Cc1cccc(NC(=O)C2CCCN2S(=O)(=O)c2cccnc2)c1C (stereo unspecified)	.	5	.	.	.	.
Cn1c(CN2CCCCC2)nc2cc(NC(=O)c3ccccc3Cl)ccc21	3	1	6	-1	-1	6
CCN(Cc1ccccc1)C(=O)c1cc(-c2ccc(OC)c(OC)c2)nc2ccccc12	1	-9	-10	3	2	13
CCCC(=O)OCCNc1cc(Sc2nccn2C)c2nonc2c1[N+](=O)[O-]	-4	19*	40*	-8	-7	-18
C/C(=N/N=C/c1ccccc1O)c1ccccc1O	0	5	7	10*	-2	-37
SMILES	HTR2A ag	sPLA2-III inh	OPRM1-OPRD1 inv	HTR5A ag	OPRM1-OPRD1 ag	HTR5A inv ag
C/C(=N\NC(=O)c1nn(C)c(C)c1Br)c1ccc(NC(=O)c2ccoc2C)cc1	0	13	16	9	-3	-25
Cc1c(C(=O)NC2CCCCC2)sc2ncnc(N3CCN(c4ccccc4)CC3)c12	-2	7	10	11*	-2	14
CCCN1C(=O)c2ccc(C(=O)Nc3ccccc3C(=O)O)cc2C1=O	14	-8	0	1	0	-2
Cc1cc(C)nc(N2CCCC(C(=O)NCc3cccc(C(F)(F)F)c3)C2)n1 (stereo unspecified)	2	-2	12	12*	-2	-12
Cc1csc(NC(=O)c2c(O)c3c(n(CC(C)C)c2=O)CCCC3)n1	2	.	18	11*	-3	-15
CCOc1ccc(C(=O)N2CCN(C(=O)c3ccco3)CC2)cc1OCC	2	1	7	2	-1	13
CCCN1CCN(CCCNC(=O)C(CC)n2nc(C)c3sc4ccccc4c3c2=O)CC1 (stereo unspecified)	0	2	15	10*	-3	6
O=C(NC(=S)NC1CC1)c1cccnc1	4	6	-8	2	1	-10
O=C(NCc1nnc(SCC(=O)N2CCCCC2)o1)c1ccc(F)cc1	3	1	17	-1	-3	2
CCCNC(=O)C1CCC(CNS(=O)(=O)c2ccc3c(c2)CC(C)N3C(C)=O)CC1 (stereo unspecified)	1	2	19	-2	-3	13
O=C(NCCN1CCOCC1)c1ccccc1-c1ccccc1	2	8	-2	3	0	-7
COc1ccc(-n2c(COc3ccc(C)cc3)n[nH]c2=S)cc1	8	15	8	-2	-2	9
COCC(=O)N(c1ccc(C(C)(C)C)cc1)C(C(=O)NC(C)(C)C)c1cccnc1 (stereo unspecified)	.	10	.	.	.	.
COc1ccc(S(=O)(=O)N2CCCCCC2)cc1NC(=O)c1ccccc1	0	1	2	1	-1	-3
COc1ccc2[nH]c3c(=O)n4c(nc3c2c1)SCC4	3	9	3	0	0	1
CCn1c2ccccc2c2cc(NC(=O)COC(=O)c3cccc(F)c3)ccc21	.	3	.	.	.	.
Cc1ccccc1-n1c(SCC(=O)NCC2CCCO2)nc2c([nH]c3ccccc32)c1=O (stereo unspecified)	-22	-2	54*	-16	-10	52*
CC(C)c1c(O)ccc2c1CC[C@H]1C(C)(C)CCC[C@]21C	45*	-5	-47	6	9	-22
COC(=O)[C@]12C[C@H](CC(=O)NCc3ccc(OC)c(OC)c3)C(=O)N(CCC3=CCCCC3)C1=C[C@H](C1CCCC1)O[C@@H]2C	.	-13	.	.	.	.
N#Cc1c(-c2ccccc2)cc(-c2ccccc2)nc1SCc1nnc(-c2ccccc2)o1	1	8	-6	13*	1	3
Cc1c(C(=O)OC2CCCC2)[nH]c2c1C(=O)CC(c1ccco1)C2 (stereo unspecified)	-3	-15	-6	10*	1	-28
CC(=O)n1cc(N(C(=O)CCl)c2ccccc2)c2ccccc21	-5	6	-334	57*	65*	5
